Compound activity from PubChem.
HPGD inh: qHTS Assay for Inhibitors of HPGD (15-Hydroxyprostaglandin Dehydrogenase); Potency, µM, inactives show at the top dose activity change, negative = inhibition, most hits filed as inhibitors; purified HPGD, NADH fluorescence kinetic, PGE2 substrate; 150,000 compounds, 4.3% hits; 15-hydroxyprostaglandin dehydrogenase [NAD(+)] (Homo sapiens), P15428; further: potency means the concentration at half of the fitted maximal effect
Target sequence (P15428 whole entry, looked up): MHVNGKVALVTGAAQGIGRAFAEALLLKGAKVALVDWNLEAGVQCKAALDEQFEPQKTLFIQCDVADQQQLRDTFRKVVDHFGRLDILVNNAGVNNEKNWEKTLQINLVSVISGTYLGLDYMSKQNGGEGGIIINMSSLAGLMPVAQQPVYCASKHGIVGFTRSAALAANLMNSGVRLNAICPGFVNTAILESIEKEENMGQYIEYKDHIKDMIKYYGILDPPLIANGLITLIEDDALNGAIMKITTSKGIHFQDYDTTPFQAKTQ
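NADH formation kinetics: reaction with 30 uM PGE2 and 1 mM NAD+ (final), 20 nM enzyme, Tris-HCl pH 8 with Tween 20, after 15 min compound preincubation at room temperature. Fluorescence change, last versus first of five reads.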
IMPase Li inh: qHTS Assay for Identifying the Cell-Membrane Permeable IMPase Inhibitors: Potentiation with Lithium; AID 1457, 2008; 210,000 compounds, 0.35% hits; CHO-M1 cells, IP1 TR-FRET (IP-One), carbachol + lithium; Potency, µM (titrated, usually from 59.4 µM), for inactives: at the top dose activity, negative = IMPase inhibition, actives largely listed as inhibitors; active means well fitted curve in the direction sought with a large enough effect; inconclusive means small, poorly fitted or top-dose-only effect, or another doubt; inactive means no such curve, though single readings can be large; an effect the other way counts as inactive or inconclusive;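 further: IP1 builds up when IMPase is blocked and the TR-FRET signal falls; potency means the concentration at half of the fitted maximal effect; plate controls were basal vehicle for no effect and high inhibitor control for full effect; nearly all actives have a fitted effect of over 50% in size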
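CHO cells stably expressing M1 receptor (2000/well, cultured 16–30 h) treated 30 min at 37C with compound plus low lithium. Cytosolic IP1 by TR-FRET (665/620 ratio and 620 channel) after 10 min lysis; AC50 by Hill fit.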
PNC assembly inh: High Content Assay for Compounds that inhibit the Assembly of the Perinucleolar Compartment; PC3M PTB-GFP, PNC prevalence imaging, 16 h; stronger effect = lower value; activity change (PNC), negative = inhibition, % at 10 µM; 140,000 compounds, 3.1% hits; AID 2417, 2010;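 active means readout at or below -70, meaning at least 70% loss of cells showing the perinucleolar compartment, a nuclear body marking cancer cells; inconclusive means readout between -30 and a set limit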;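 further: plate controls were DMSO wells for no effect and camptothecin positive control wells for full effect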
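Compounds are pinned in duplicate onto adhered PC3M cells stably expressing GFP-tagged PTB and incubated 16 h at 37 C. Cells are then fixed, nuclei stained with Hoechst, and PNC-positive cells counted.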
IMPase inh: qHTS Assay for Identifying the Cell-Membrane Permeable IMPase Inhibitors; Inositol monophosphatase 1 (Rattus norvegicus), P97697; CHO-M1 cells, IP1 accumulation, HTRF TR-FRET ratio; inhibition (IP1 accumulation), % at 46.1 µM; 120,000 tested, under 10 active; active means well fitted curve in the direction sought with a large enough effect in the signal ratio, not every such curve was filed as active; inconclusive means small, poorly fitted or top-dose-only effect, or a change in a side signal; inactive means no such curve, though single readings can be large or run the other way; the % refers to the signal ratio;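 further: cells stimulated with carbachol in lithium chloride buffer; plate controls were DMSO basal wells for no effect and reference inhibitor wells for full effect; higher means more IMPase inhibition seen as more IP1 and lower FRET ratio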
Target sequence (P97697 whole entry, looked up): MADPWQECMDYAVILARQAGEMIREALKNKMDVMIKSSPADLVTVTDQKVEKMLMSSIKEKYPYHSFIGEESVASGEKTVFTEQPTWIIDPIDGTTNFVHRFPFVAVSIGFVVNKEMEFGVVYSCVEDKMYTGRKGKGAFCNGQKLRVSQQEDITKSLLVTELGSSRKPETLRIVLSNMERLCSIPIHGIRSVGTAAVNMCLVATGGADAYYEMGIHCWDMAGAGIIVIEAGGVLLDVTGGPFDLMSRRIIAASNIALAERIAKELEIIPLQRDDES
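CHO-M1, 2000 cells/well, cultured 16–30 h; cpd up to 46 uM; carbachol (50 uM solution, stimulation buffer w/ 50 mM LiCl, pH 7.4), 30 min 37C; IP-One TR-FRET, 10 min RT; Ex 320/Em 665, 620; Hill-fit AC50.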
NPSR antagonist: qHTS Assay for Antagonists of the Neuropeptide S Receptor: cAMP Signal Transduction; Q6W5P4; CHO-NPSR cells, cAMP TR-FRET, antagonist mode; Potency, µM (highest dose often 38.3 µM), inactives show top-dose activity change, negative = inhibition, usual class: inhibitors; 220,000 compounds, 1% hits; AID 1461, 2008; active means well fitted curve in the direction sought with a large enough effect; inconclusive means small, poorly fitted or top-dose-only effect, or another doubt; inactive means no such curve, though single readings can be large; an effect the other way counts as inactive or inconclusive; further: potency means the concentration at half of the fitted maximal effect; nearly all actives have a fitted effect of over 50% in size
ALDH1A1 block: qHTS Assay for Inhibitors of Aldehyde Dehydrogenase 1 (ALDH1A1). 220,000 compounds, 7.3% hits. Potency, µM (titrated, usually from 75.3 µM), without a hit: at the top dose activity, negative = inhibition, most hits filed as inhibitors. Purified ALDH1A1, NADH fluorescence, propionaldehyde substrate. AID 1030, 2008;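 further: potency means the concentration at half of the fitted maximal effect; plate controls were no enzyme wells and a reference inhibitor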
Numbers without * were called inactive; [ ] = remark or other dose. Hits are enriched below; roughly 11% of the tested compounds scored in any of these assays. Unless noted, the call rests on the fitted dose curve; in most records, active means well fitted inhibition curve with a large enough effect (not every such curve was filed as active); inconclusive means small, poorly fitted or top-dose-only effect, or another doubt; inactive means no such curve, though single readings can be large or run the other way. Unless noted, on the % scale 0 is the no-effect control and ±100 the full control effect.

`Cc1nn(Cc2ccccc2)c(C)c1C=C1C(=O)NC(=S)NC1=O` gave HPGD inh inconclusive, IMPase Li inh 2%, PNC assembly inh inconclusive, NPSR antagonist inconclusive and ALDH1A1 block inconclusive.
For COc1ccc(-n2c(=S)[nH]c3c(sc(=S)n3-c3ccccc3)c2=O)c(OC)c1 the results were IMPase Li inh -5%, NPSR antagonist 3% and ALDH1A1 block 3.2µM*.
COc1ccc(Nc2ncc(C(=O)N3CCC4(CC3)OCCO4)c3ccccc23)cc1 was read as HPGD inh 22µM*, IMPase Li inh 33%[38.3 µM], PNC assembly inh inconclusive, IMPase inh 6, NPSR antagonist 3%[46.1 µM] and ALDH1A1 block -10%.
Screening N#C/C(=C\c1ccc(O)c(O)c1)C(=O)NCCCNC(=O)/C(C#N)=C/c1ccc(O)c(O)c1 returned HPGD inh 16µM*, IMPase Li inh 51%, IMPase inh 23, NPSR antagonist inconclusive and ALDH1A1 block inconclusive.
Screening COc1ccc(N2C(=O)C(Cl)=C(N3CCN(Cc4ccccc4)CC3)C2=O)cc1 returned HPGD inh -10%, IMPase Li inh 13%[38.3 µM], PNC assembly inh -20, IMPase inh 6, NPSR antagonist inconclusive and ALDH1A1 block inconclusive.
Screening COCCN1C(=O)/C(=C/c2c(OC)cc(OC)cc2OC)C(=O)N(c2ccccc2)C1=O returned NPSR antagonist 13%.
Screening CC1(C)C(=O)C=C[C@@]2(C)C1CC(O)[C@]1(C)C2CC[C@@]2(C)C(c3ccoc3)OC(=O)C3O[C@]312 (stereo partly specified) returned HPGD inh -7%, IMPase Li inh 13% and ALDH1A1 block -3%.
For CC(=O)OC1=CC2=CC[C@H]3[C@H]4CCC(=O)[C@@]4(C)CC(=O)[C@]3(S)[C@]2(C)CC1 the results were HPGD inh -4%, IMPase Li inh 9% and ALDH1A1 block 4.5µM*.
Screening COC(=O)c1c(N)n(Cc2ccc(OC)cc2)c2nc3ccccc3nc12 returned HPGD inh inconclusive, IMPase Li inh 26%[38.3 µM], PNC assembly inh -82*, IMPase inh 0, NPSR antagonist -30%[46.1 µM] and ALDH1A1 block inconclusive.
`COCCCNC(=O)c1c(NC(=O)c2ccco2)n(Cc2ccccc2)c2nc3ccccc3nc12` gave HPGD inh inconclusive, IMPase Li inh 14%[38.3 µM], PNC assembly inh -21, IMPase inh 5, NPSR antagonist 13µM* and ALDH1A1 block inconclusive.
Screening Cc1ccc(OCC(=O)NCCN2CCN(C(=O)COc3ccc(C)cc3)CC2)cc1 returned HPGD inh -3%, IMPase Li inh 19%[38.3 µM], PNC assembly inh -107*, IMPase inh 7, NPSR antagonist 18%[46.1 µM] and ALDH1A1 block inconclusive.
`CCOP(=S)(OCC)Oc1ccc([N+](=O)[O-])cc1` gave HPGD inh -12%, IMPase Li inh 1% and ALDH1A1 block 16µM*.
Screening CO/C1=C\C(C)=C\[C@@H](C)[C@@H](O)[C@H](C)C/C(C)=C/C=C/[C@H](OC)[C@H]([C@@H](C)[C@@H](O)[C@H](C)[C@H]2C[C@@H](O)[C@H](C)[C@@H](C(C)C)O2)OC1=O returned IMPase Li inh -7% and ALDH1A1 block -3%.
`Nc1cc(Cl)ccc1O` gave HPGD inh 10µM*, IMPase Li inh 9% and ALDH1A1 block 8.9µM*.
Screening c1ccc2c(CCNC3CCCCC3)c[nH]c2c1 returned IMPase Li inh -9%, NPSR antagonist 13% and ALDH1A1 block inconclusive.
For CC1CCN(C(=O)N2c3ccccc3Sc3ccccc32)CC1 the results were HPGD inh -7%, IMPase Li inh 35%[38.3 µM], PNC assembly inh -17, IMPase inh 7, NPSR antagonist -11%[46.1 µM] and ALDH1A1 block 6%.
`CCOc1cc(C=C2C(=O)NC(=O)NC2=O)ccc1OCC(=O)N1CCOCC1` gave HPGD inh -18%, IMPase Li inh -1%, PNC assembly inh -13, NPSR antagonist 15% and ALDH1A1 block 35µM*.
`O=c1c2ccccc2[se]n1-c1ccccc1` gave HPGD inh 0.63µM*, IMPase Li inh 2%, PNC assembly inh 36, IMPase inh 2, NPSR antagonist inconclusive and ALDH1A1 block 0.22µM*.
`O=C(N/N=C/c1c(O)n(CCC2=CCCCC2)c(=O)[nH]c1=O)c1ccccc1` gave HPGD inh -25%, IMPase Li inh -9%, PNC assembly inh inconclusive, IMPase inh 9, NPSR antagonist -5%[46.1 µM] and ALDH1A1 block inconclusive.
O=C1NC(=O)N(Cc2ccccc2)C(=O)/C1=C\C=C\c1ccco1 was read as IMPase Li inh 21%, NPSR antagonist -30% and ALDH1A1 block 3.2µM*.
For O=C(Nc1ccc(F)cc1F)c1cccn(Cc2ccccc2)c1=O the results were IMPase Li inh -1%, NPSR antagonist -1% and ALDH1A1 block 1%.
For O=[N+]([O-])/C=C/c1c(OCc2ccccc2)ccc2ccccc12 the results were HPGD inh 16µM*, IMPase Li inh 49%[38.3 µM], PNC assembly inh 25, IMPase inh 13, NPSR antagonist 6.3µM* and ALDH1A1 block -8%.
CCOP(=S)(NN(Cc1ccccc1)C(=O)c1ccccc1)OCC was read as HPGD inh -11%, IMPase Li inh 9%, PNC assembly inh inconclusive, NPSR antagonist -15% and ALDH1A1 block 0%.
For CC(C)CCON=O the results were HPGD inh -6%, IMPase Li inh -8% and ALDH1A1 block inconclusive.
`COc1ccc(CCn2c(O)c(C=NCc3cccnc3)c(=O)[nH]c2=O)cc1OC` gave HPGD inh -7%, IMPase Li inh 15%[38.3 µM], PNC assembly inh 2, IMPase inh 6, NPSR antagonist -3%[46.1 µM] and ALDH1A1 block -7%.
For COc1ccc(N2C(=O)/C(=C/c3cc(C)n(-c4ccc(C)cn4)c3C)C(=O)NC2=S)c(OC)c1 the results were IMPase Li inh 15%, NPSR antagonist -55% and ALDH1A1 block inconclusive.
Screening CC1=CC[C@@H]2[C@@H](C1)c1c(O)cc(CC#CCCCNS(C)(=O)=O)cc1OC2(C)C returned HPGD inh -16%, IMPase Li inh -16% and ALDH1A1 block -8%.
For Cc1cccc(-n2c(O)c(/C=N/Nc3nc4c(c(=O)n(C)c(=O)n4C)n3C)c(=O)[nH]c2=S)c1 the results were HPGD inh -28%, IMPase Li inh 25%, PNC assembly inh -28, IMPase inh inconclusive, NPSR antagonist -7% and ALDH1A1 block 10µM*.
Screening Cc1cccc(C(=O)NC(Oc2ccccc2)C(Cl)(Cl)Cl)c1 (stereo unspecified) returned HPGD inh -10%, IMPase Li inh 24%[38.3 µM], PNC assembly inh 6, IMPase inh 8, NPSR antagonist -25%[46.1 µM] and ALDH1A1 block -4%.
